This is a sample that favours compounds with a hit; in the whole collection about 4% have one here.
GBA activity = alters purified human glucocerebrosidase activity; P04062; purified enzyme, resorufin glucoside fluorescence (screen aimed at inhibitors), 20 min; Potency, µM; 1.1% of 48,000 active; AID 360; in the data active means potency below about 15 µM; inconclusive means mostly about 16 µM to 33 µM;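 further: the screen sought inhibitors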
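Wild-type enzyme at 0.2 nM final in 50mM citric acid/KH2PO4, 10mM sodium taurocholate, 0.01% tween-20, pH 5.9, with resorufin beta-D-glucopyranoside at 30 uM final. Compounds titrated, 20 min at RT, red fluorescence read; AC50 from titration.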
TSHR agonist = TSH receptor (human) agonism; 0.48% of 73,000 active; Potency, µM (series often up to 57.1 µM), without a hit: at the highest dose activation, usual class: activators; HEK293-CNG-TSHR cells (CNG channel as cAMP sensor), membrane potential dye, cAMP; P16473; active means well fitted activation curve with a large enough effect in the main read-out, with a control signal flat, not every such curve was filed as active; inconclusive means small, poorly fitted or top-dose-only effect, or a change in a side signal; inactive means no such curve, though single readings can be large or run the other way; % of control where 0% means no effect;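 further: the control signal comes from parental cells without the receptor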
Target sequence (P16473 whole entry, looked up): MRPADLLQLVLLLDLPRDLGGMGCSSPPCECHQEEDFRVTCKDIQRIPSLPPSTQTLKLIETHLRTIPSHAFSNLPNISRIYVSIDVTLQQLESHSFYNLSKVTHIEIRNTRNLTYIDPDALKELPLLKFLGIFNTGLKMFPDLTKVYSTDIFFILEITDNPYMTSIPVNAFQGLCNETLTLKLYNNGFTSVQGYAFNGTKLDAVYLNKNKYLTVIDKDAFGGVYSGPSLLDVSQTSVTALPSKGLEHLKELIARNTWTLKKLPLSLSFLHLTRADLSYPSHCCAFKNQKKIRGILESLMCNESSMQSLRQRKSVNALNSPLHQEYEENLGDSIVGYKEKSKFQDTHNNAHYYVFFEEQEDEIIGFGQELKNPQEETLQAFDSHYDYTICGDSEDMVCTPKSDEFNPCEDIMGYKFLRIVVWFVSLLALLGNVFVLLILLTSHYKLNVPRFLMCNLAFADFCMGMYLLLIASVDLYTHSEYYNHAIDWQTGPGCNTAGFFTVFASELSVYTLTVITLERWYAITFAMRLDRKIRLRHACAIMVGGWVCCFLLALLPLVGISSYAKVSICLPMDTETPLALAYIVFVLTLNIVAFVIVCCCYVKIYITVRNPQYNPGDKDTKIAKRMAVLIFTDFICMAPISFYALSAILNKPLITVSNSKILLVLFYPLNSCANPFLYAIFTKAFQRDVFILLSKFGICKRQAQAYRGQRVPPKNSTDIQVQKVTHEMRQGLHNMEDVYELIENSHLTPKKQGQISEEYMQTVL
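HEK 293 cells stably expressing TSHR and a cAMP-gated CNG channel; parental CNG-only cells as counterscreen. Cells preloaded 60 min with membrane potential dye plus 100 uM RO 20-1724, then compound 30 min; fluorescence read at 590 nm.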
HEK293 cAMP cs = counter-screen for TSHR agonists: cAMP increase in parental HEK293; parental HEK293 CNG cAMP sensor, membrane potential fluorescence; Potency, µM (titrated, usually from 57.1 µM), for the others: at the highest dose activation, usual class: activators; 2.5% of 73,000 active; AID 938; active means well fitted activation curve with a large enough effect; inconclusive means small, poorly fitted or top-dose-only effect; inactive means no such curve, though single readings can be large or run the other way; further: % of control where 0% means no effect; nearly all actives have a fitted effect of over 55% in size
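Parental HEK 293 cells stably expressing a modified CNG channel (no TSHR) report cAMP rise as membrane depolarization. Membrane potential dye with 100 uM RO 20-1724 was loaded for 60 min at room temperature, then compound added for 30 min; fluorescence read at 590 nm.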
Bst PK mod = pyruvate kinase (B. stearothermophilus) modulation; Potency, µM; 1.2% of 51,000 active; purified pyruvate kinase, luminescence ATP production; ribose 5-phosphate activator present at AC10; in the data active means potency below about 11 µM; inconclusive means mostly about 12 µM to 25 µM;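 the screen sought inhibitors and activators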;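 further: scaled between full activation by ribose 5 phosphate and full inhibition by luteolin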
* = called active by the depositor; i = inactive; ? = inconclusive; · = not tested or not shown; [ ] = dose if it differs, or a comment. Potency means the concentration at half of the fitted maximal effect.

SMILES | GBA activity | TSHR agonist | HEK293 cAMP cs | Bst PK mod
Cc1cc(NCCOCCO)n2ncc(-c3ccc(Cl)cc3)c2n1 | >76.9 | ? | -31.0% | 6.73*
Cc1cc(-c2cc(C)c(O)c(C(C)(C)C)c2)cc(C(C)(C)C)c1O | · | 13.1%[11.4 µM] | 1.4%[11.4 µM] | ·
CN(Cc1ccco1)c1ccnc(-c2cccc(C#N)c2)n1 | · | 7.8% | 22.0% | ·
c1ccc2c(c1)Cc1cc3ccccc3nc1-2 | · | ? | 20µM* | ·
COc1cccc(N2CC(O)=C(c3nc4ccccc4c(=O)[nH]3)C2=N)c1 | >76.9 | 8.7% | 20.7% | 2.88*
CCn1c(=N)n(CC(O)COc2cccc(C)c2)c2ccccc21 (stereo unspecified) | ? | ? | ? | >57
COC(=O)[C@@]1(Cc2ccc(OC)cc2)[C@H]2c3cc(C(=O)N(C)C)n(Cc4ccccc4)c3C[C@H]2CN1C(=O)c1ccccc1 | · | ? | 12.6µM* | ·
COCCn1c(C(=O)N(C)C)cc2c1C[C@H]1CN(C(=O)c3ccccc3)[C@@](Cc3ccc(F)cc3)(C(=O)OC)[C@@H]21 | · | ? | 15.8µM* | ·
O=C(Cn1c(C(=O)NCc2ccco2)cc2sccc21)c1ccccc1 | >76.9 | · | 20.5% | >57
CCOC(=O)c1cnc(-n2nc(C)cc2C)nc1NCc1ccccc1 | >76.9 | ? | 20µM* | >57
CCN(c1cccc(C)c1)S(=O)(=O)c1ccc2[nH]c(=O)c(=O)[nH]c2c1 | 7.43* | -0.6% | 1.5% | >57
CCOC(=O)N1CCN(Cc2cc(=O)oc3ccc4ccccc4c23)CC1 | · | ? | 25.1µM* | >57
CCc1c(O)c2c(c(O)c1C(C)=O)C(=O)c1c(cc(O)c(C(=O)O)c1C(=O)O)C2=O | · | -4.1%[11.4 µM] | 0.7%[11.4 µM] | ·
CN(C)CCCN=c1c2ccccc2n(C)c2[nH]c(=O)n(C)c(=O)c12 | · | 2.3%[11.4 µM] | -4.2%[11.4 µM] | ·
O=S(=O)(c1ccccc1)N1CCC2(CCCN(c3ccncc3)C2)CC1 | · | ? | 20µM* | ·
CN(C)c1ccc(-c2nc(NCc3cccnc3)c3ccccc3n2)cc1 | · | ? | -52.7% | ·
O=C(c1cccc(F)c1)N1CCC2(CC1)CN(c1ccc(-c3ccccc3)cc1)C2 | · | 3.5% | 10.6% | ·
C[C@@H]1C=C[C@](Cc2ccccc2)(C(=O)NCC2CC2)N1C(=O)c1ccccc1 | · | ? | 15.8µM* | ·
Cc1ccc(C)c(Cn2c(CO)nc3ccccc32)c1 | >76.9 | ? | 25.1µM* | >57
CCOc1ccc(OCC)c(NC(=O)CSc2nc3ccccc3c(=O)n2C)c1 | >76.9 | ? | ? | >57
COCCN(CCOC)c1nc(C)nc2c1nc(-c1ccccc1)n2CC1CCN(C)CC1 | · | 8.6% | 22.7% | ·
Cc1cc(C(=O)CSc2nnc(-c3cccs3)n2Cc2ccccc2)c(C)n1C | >76.9 | ? | ? | >57
CCCc1cc(C(=O)N(C2CCCCC2)C2CCCCC2)no1 | · | 20µM* | 24.6% | ·
COCCn1c(=O)c(-c2ccc(Cl)cc2)nc2cnc(N3CCNCC3)nc21 | · | 3.4% | -11.0% | ·
O=C(O)c1c(-c2c3ccc(=O)cc-3oc3cc(O)ccc23)cc2ccccc2c1-c1ccccc1 | · | -2.9%[11.4 µM] | -6.3%[11.4 µM] | ·
SMILES | GBA activity | TSHR agonist | HEK293 cAMP cs | Bst PK mod
NC(N)=N/N=C\c1ccc(O)c(C(=O)O)c1 | · | 3.4%[11.4 µM] | 11.7%[11.4 µM] | ·
COc1ccc(OC)c(NC(=O)c2cc(S(=O)(=O)NCc3ccco3)ccc2F)c1 | 5.32* | · | 18.1% | >57
CN(CCNC(=O)c1cn(C)c2ccc(S(=O)(=O)N(C)C)cc2c1=O)CCc1ccccc1 | · | 2.1% | 11.9% | ·
C#C[C@]1(O)CC[C@H]2[C@H]3CCC4=Cc5oncc5C[C@]4(C)[C@@H]3CC[C@]21C | · | · | 9.3% | ·
Cc1cc(C)n(-c2nc3ccccc3c(=O)n2OCC(=O)N(C)C)n1 | >76.9 | -2.5% | 4.0% | >57
c1ccc(CCc2cccnc2)nc1 | · | 0.0%[11.4 µM] | 3.9%[11.4 µM] | ·
N#Cc1c(NC(=O)C(F)(F)F)sc2c3c(=O)c4ccccc4c(=O)c=3oc3ccccc3c12 | · | 0.0%[11.4 µM] | -6.1%[11.4 µM] | ·
Cc1ccnc(N2CCC(C(=O)Nc3nnc(C)s3)CC2)n1 | 11.7* | 7.2% | 12.5% | >57
CCOC(=O)Nc1ccc2c(c1)N(C(=O)N(CC)CC)c1ccccc1CC2 | · | 3.16µM* | 5.9%[11.4 µM] | ·
Cc1ccc(S(=O)(=O)N(CC(=O)O)Cc2cccc(C)c2)cc1 | · | ? | 6.3% | ·
COc1cccc(-c2nnc(SCC(=O)N(C(C)C)C(C)C)o2)c1 | >76.9 | ? | 15.8µM* | >57
NCCSCc1ccccc1Cl | · | -4.9%[11.4 µM] | 7.7%[11.4 µM] | ·
CCOc1ccc(OCC)c(NC(=O)CSc2nc3cccnc3n2C)c1 | >76.9 | ? | 31.6µM* | ·
CS(=O)(=O)N1CCC[C@@]2(CCN(c3ccccn3)C2)C1 | · | 2.5% | 2.1% | ·
O=C(CSc1nnnn1Cc1ccccc1)Nc1ccc2c(c1)OCCO2 | >76.9 | 3.16µM* | 4.4% | >57
CC(=O)COc1ccc2c3c(c(=O)oc2c1)CCCC3 | >76.9 | -11.9% | 6.3% | ·
O=C1CC(c2ccccc2)Cc2nc(NCc3ccco3)ncc21 (stereo unspecified) | >76.9 | 19.5% | 18.7% | 5.17*
Cc1c(C(=O)O)c(O)cc2c1C(=O)c1c(O)c([C@@H]3O[C@H](CO)[C@@H](O)[C@H](O)[C@@H]3O)c(O)c(O)c1C2=O | · | -2.3% | 2.6% | ·
COC(=O)c1ccc(CSc2nc(C)nc3c2c(=O)n(C)c(=O)n3C)o1 | · | ? | 25.1µM* | ·
CSc1nsc(SCC(=O)N2CCc3ccccc32)n1 | >76.9 | ? | 25.1µM* | >57
CSCCC(Nc1ncnc2ccc(Br)cc12)C(=O)O (stereo unspecified) | >76.9 | ? | 2µM* | ·
O=C(O)c1cccc(COc2ccc(CO)cc2Cl)c1 | >76.9 | 5.2% | 1.5% | 0.954*
Cc1ccc(S(=O)(=O)c2c(C)nn(C(C)(C)C)c2OC(=O)c2ccc(Br)o2)cc1 | 12.5* | 3.9% | 3.2% | >57
Cc1ccc(N[C@H](c2ccccc2)c2ccc3cccnc3c2O)cc1 | · | 4.1%[11.4 µM] | 2.4%[11.4 µM] | ·
COc1cc([C@H]2c3cc4c(cc3[C@@H](O[C@H]3O[C@H]5CO[C@@H](C)O[C@H]5[C@@H](O)[C@@H]3O)[C@@H]3COC(=O)[C@H]23)OCO4)cc(OC)c1O | · | -20.3%[25.6 µM] | 1.8%[25.6 µM] | ·
SMILES | GBA activity | TSHR agonist | HEK293 cAMP cs | Bst PK mod
O=C(Nc1ccc2c(c1)OCO2)C1CCN(S(=O)(=O)c2cccc3cccnc23)CC1 | >76.9 | -1.9% | 2.3% | 6.67*
FC(F)(F)c1cc(-c2ccco2)nc(-n2cnc3ccccc32)n1 | 11.8* | ? | ? | >57
CCc1ccc(NC(=O)Nc2cccs2)cc1 | >76.9 | -22.6% | -3.5% | 4.78*
Cc1onc(-c2ccccc2)c1C(N)=O | >76.9 | -0.4% | -9.1% | >57
N[C@H]1[C@@H](C(=O)O)[C@H]2C=C[C@H]1C2 | · | 8.2%[11.4 µM] | -1.0%[11.4 µM] | ·
CCOC(=O)C1CCN(c2ncnc3c2[nH]c2cccc(OC)c23)CC1 | >76.9 | -25.6% | -9.3% | ·
CCn1c(SCC(=O)Nc2ccccc2-c2ccccc2)nnc1-c1ccoc1C | >76.9 | ? | ? | >57
Cn1nc(C(=O)NCc2cccnc2)c2ccccc2c1=O | >76.9 | 5.0% | -1.3% | >57
O=C(O)C(=Cc1ccc(-c2ccccc2)cc1)C(=O)O | · | 4.9%[11.4 µM] | 5.7%[11.4 µM] | ·

Assay outcomes from PubChem BioAssay.
